A selection: hits, their analogues and other compounds. The true share with any hit is near 4.4%.
NFkB transloc pot: enhances IL-1B driven NFkB nuclear translocation. HUVEC IL-1B NFkB p65 nuclear translocation imaging. activation, % at 2 µM. actives 0.3% (n = 94,000);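 active = activation above 40%, about the mean plus 3 SD, also judged a hit on visual image review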;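 also: percent activation is computed from the nuclear over cytoplasmic p65 intensity ratio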
Cav3 T inh: inhibitors of human Cav3.2 T-type calcium channel | actives 4% (n = 100,000) | B-score at 10 µM | Cav3.2-expressing cells, Fluo-4 calcium fluorescence FDSS; stronger effect = lower value;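 active = single-dose well whose peak fluorescence ratio is a statistical outlier from its plate by either plate-standardised score or position-corrected B-score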
NFkB transloc inh: blocks IL-1B driven NFkB nuclear translocation in HUVEC cells | HUVEC IL-1B NFkB p65 nuclear translocation imaging | inhibition, % at 2 µM | actives 0.43% (n = 94,000);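 active = inhibition above about 30% together with a positive call from visual inspection of the well image, limit read from the data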;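 also: nuclear over cytoplasmic p65 intensity ratio measured by imaging; 0% = IL-1B stimulated DMSO wells and 100% = unstimulated DMSO wells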
HUVEC tox IL1B: HUVEC cytotoxicity counter-screen, IL-1B stimulated. HUVEC cell count loss, Hoechst imaging. cell count reduction, % at 2 µM. actives 0.41% (n = 94,000). AID 845;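 active = cell count reduction more than 3 SD above the screen-wide mean, cut at about 70% in these data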;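 also: normalized per plate to untreated control cells as the no-loss baseline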
* hit, by the source's call; nt = no result given.

SMILES	NFkB transloc pot	Cav3 T inh	NFkB transloc inh	HUVEC tox IL1B
CCOC(=O)C1=C(CN2c3ccccc3CC2C)NC(=O)NC1c1ccccc1 (stereo not drawn)	3	-7.8*	-3	-18
CCOC(=O)C1=C(C)NC(C)=C(C(=O)OCC)C1c1ccccc1/C=C/C(=O)OC(C)(C)C	nt	-4*	nt	nt
O=c1c2ccccc2c(C=NCCc2ccccc2)c(O)n1Cc1ccccc1	8	-3.9*	-8	-3
COc1ccc(NC(=S)NCCSc2ccc(C)cc2)c(OC)c1	8	-6.5*	-8	5
CC(C)N(C(=O)CSc1nc2ccccc2n1Cc1ccccc1F)C(C)C	0	-9*	0	-26
COCCNc1cc(C)nc2c3c(C)cc(C)nc3nn12	nt	0.22	nt	nt
Cc1ccc(C(C)NC(=O)c2c(C)noc2C)cc1C (stereo not drawn)	19	-3.8*	-19	-2
Cc1ccc(-c2nc3cccnc3s2)cc1NS(C)(=O)=O	nt	1	nt	nt
CCCC(=O)O[C@@H]1C[C@@H](C)N(C(=O)c2ccccc2)c2ccc(C)cc21	-13	-4.1*	13	-4
O=C(N1CCOCC1)N1CCN(S(=O)(=O)N2CCCCC2)CC1	-1	-0.15	2	-36
CCCCn1c(CN2CCN(c3cccc(Cl)c3)CC2)nc2c1c(=O)n(C)c(=O)n2C	16	-6.9*	-16	-15
O=C(Nc1ccc(-c2cn3ccsc3n2)cc1)C1CC1	17	1.2	-17	-54
Cc1c(C(=O)NCCc2ccc3c(c2)OCCO3)oc2ccccc12	-23	-7*	23	-14
COc1ccc(C(=O)NCCSCc2ccc(C)cc2)cc1	-1	-5.6*	1	6
Cc1cc(C)c(C(=O)COC(=O)[C@H](C)Nc2ccc(C(F)(F)F)cc2[N+](=O)[O-])c(C)c1	10	-4.4*	-10	-15
Cc1cc(NC(=O)c2c(-c3ccccc3Cl)noc2C)no1	3	-0.59	-3	-32
Cn1c(N)c(C(=O)COC(=O)CCc2c[nH]c3ccccc23)c(=O)n(C)c1=O	55*	0.63	-55	-3
Cc1nn2c([nH]c(=O)c3ccccc32)c1C=O	-1	0.65	1	4
Cc1ccc(S(=O)(=O)N2CCC(=O)N(CCOCc3ccc(F)cc3)CC2)cc1	nt	1	nt	nt
Fc1ccccc1NC(=S)NN(Cc1ccccc1)c1ccccc1	-9	-3.3	10	-5
Cn1c(SCC(=O)NC2CC2)nnc1-c1cccc(NC(=O)c2ccccc2F)c1	0	0.9	0	-8
Cc1[nH]c2ccccc2c1C(c1ccccn1)N1CCC(C(N)=O)CC1 (stereo not drawn)	-5	-0.043	5	-29
CSc1cccc(NS(=O)(=O)c2ccccc2)c1	6	-1	-6	-2
COC(=O)C1C(=O)C2=C(CC1C)NC(=O)CC2c1cccc(C)c1 (stereo not drawn)	10	0.62	-10	90*
O=c1[nH]cnc2nc(-c3ccccc3)c(-c3ccccc3)nc12	8	1.7	-8	5
SMILES	NFkB transloc pot	Cav3 T inh	NFkB transloc inh	HUVEC tox IL1B
COc1ccc(Br)cc1C(=O)Nc1ccccc1-c1ccccc1	14	-4.6	-14	-20
Cc1cc(NC(=O)c2noc3c2CCCC3)nn1Cc1ccc(Cl)cc1	2	-4.8*	-2	-16
Cc1ccc(-c2nnc(CSc3nnc(COc4ccccc4)n3-c3ccccc3)o2)cc1	-2	-7*	2	7
Cc1ccc(NC(=O)C2C3C=CC4(CN(Cc5cccnc5)C(=O)C24)O3)cc1 (stereo not drawn)	nt	1.2	nt	nt
C=CC(=C)CC(NC)c1ccccc1 (stereo not drawn)	6	-0.26	-6	-4
CC(=O)c1c(O)cc(O)c(C(C)=O)c1O	nt	-5.4*	nt	nt
O=C1N[C@@H](Cc2ccccc2)C(=O)N2[C@H]1C[C@]1(Br)c3ccccc3N(S(=O)(=O)c3ccc(F)cc3)[C@H]21	nt	-2.5	nt	nt
COc1cc(-c2ccc3oc(-c4ccsc4)cc3c2)cc(OC)c1OC	nt	0.19	nt	nt
CN(C)C(=O)C1(c2ccccc2)CCN(S(=O)(=O)c2ccccc2)CC1	26	-0.26	-26	90*
Cc1ccc(OCCNC(=O)c2ccccc2N)cc1	10	-0.011	-10	-35
c1csc(CSc2nc3ccccc3s2)c1	nt	0.00033	nt	nt
CCc1ccc(S(=O)(=O)NCCc2csc(-c3cccnc3)n2)s1	1	0.097	-2	11
COc1ccc(NC(=O)C(c2ccccc2)N(C)C(=O)c2cnccn2)cc1 (stereo not drawn)	nt	-4.2*	nt	nt
Cc1ccc(C)n1CCN1CCN(C(=O)c2ccco2)CC1	0	0.14	0	-2
O=C(CSc1nnc(Cc2ccccc2)o1)N1CCCc2ccccc21	nt	-3.9*	nt	nt
O=[N+]([O-])c1nn(-c2ccc3c(c2)OCCO3)n(O)c1=NCc1ccccc1Cl	92*	-0.97	-92	-29
Cn1c(-c2ccc(C=O)s2)nc2c3ccccc3c3ccccc3c21	-8	-5.5*	8	28
CCOC(=O)c1cc(C#N)c(Oc2cccc(C(F)(F)F)c2)nc1-c1ccccc1	18	-4.5*	-18	-6
Cc1nn2c(N3CCN(C4CCCC4)CC3)cc(C(C)(C)C)nc2c1-c1ccccc1	6	0.091	-6	82*
CCCCCCn1c(C)nc2c(c1=O)c1nc3ccccc3nc1n2/N=C/c1ccco1	14	-5.1*	-14	-35
CC(=O)c1c(C(C)=O)c(C)n(C2CCCCC2)c1C	10	-0.18	-10	-13
Cc1nn(Cc2ccccc2)c(C)c1C(=O)OCC(=O)c1cc(C)n(C2CC2)c1C	8	-4.8*	-8	-16
CC12CCC(C(=O)N(CSC(=S)N/N=C\c3ccccc3Cl)C1=O)C2(C)C (stereo not drawn)	-99	-1.1	100*	95*
CN(C)c1ccc(/C=C2\SC(=S)N(Nc3ncc(C(F)(F)F)cc3Cl)C2=O)cc1	-6	-5.1*	6	5
O=C(COc1ccccc1)NNC(=S)NC(=O)c1ccc(Cl)cc1Cl	-23	-4.1*	23	19
SMILES	NFkB transloc pot	Cav3 T inh	NFkB transloc inh	HUVEC tox IL1B
O=C(CSCc1ccc(Cl)cc1)Nc1ccc2c(c1)OCO2	-3	-5.6*	3	-23
[O-][n+]1c2c(c3c4non(O)c4ccc31)CCCC2	-23	-6.8*	23	88*
Cc1cccc(CSc2nc3sc(C)c(C)c3c(=O)n2Cc2ccco2)c1	10	-4.2*	-10	0
CC1(C)NC(=O)N(CC(=O)Nc2nc(-c3ccc(F)cc3)cs2)C1=O	10	nt	-10	-8
O/N=C1\CC/C(=N\O)c2nn(-c3ccc(Cl)cc3Cl)nc21	4	0.13	-4	-9
Cc1cccc(/C=N\NC(=O)c2sccc2-n2cccc2)c1	19	-4.1*	-19	-19
CCN1CCN(CCn2c(=S)[nH]c3ccccc3c2=O)CC1	3	0.65	-3	-22
